For 31 molecules, binding signal results are on record in PMC9911399, “Two distinct binding modes provide the RNA-binding protein RbFox with extraordinary sequence specificity”.

Numbering of substitutions follows the chain as printed; changes in the protein carry UniProt numbers. In all, about 16,000 sequences were measured (“ka relative to ugcaugu”: median about 0.096, highest 2% from about 0.35 on). What follows is part of a selection rich in the highest values, with near analogues and random picks from the rest.

B1: AACCCAG (DNA:RNA)
RNA: GGGAGACCGGAAUUCAGAUUGUCCAACCCAGUUAAAUCCCGUCGUAGCCACCA
DNA 1: CAATCTGAATTCCGGTCTCCC
DNA 2: TGGTGGCTACGACGGGATT
B2: CCAAUCA (DNA:RNA)
RNA: GGGAGACCGGAAUUCAGAUUGUCCCCAAUCAUUAAAUCCCGUCGUAGCCACCA
DNA 1: CAATCTGAATTCCGGTCTCCC
DNA 2: TGGTGGCTACGACGGGATT
B3: UCAGUGG (DNA:RNA)
RNA: B2 RNA with C25U, A28G, C30G, A31G
DNA 1: CAATCTGAATTCCGGTCTCCC
DNA 2: TGGTGGCTACGACGGGATT
B4: AGUUGAG (DNA:RNA)
RNA: B1 RNA with A26G, C27U, C28U, C29G
DNA 1: CAATCTGAATTCCGGTCTCCC
DNA 2: TGGTGGCTACGACGGGATT
B5: AUAGCCG (DNA:RNA)
RNA: B1 RNA with A26U, C27A, C28G, A30C
DNA 1: CAATCTGAATTCCGGTCTCCC
DNA 2: TGGTGGCTACGACGGGATT
B6: AAGUGAG (DNA:RNA)
RNA: B1 RNA with C27G, C28U, C29G
DNA 1: CAATCTGAATTCCGGTCTCCC
DNA 2: TGGTGGCTACGACGGGATT
B7: UGCAUUA (DNA:RNA)
RNA: B2 RNA with C25U, C26G, A27C, C30U
DNA 1: CAATCTGAATTCCGGTCTCCC
DNA 2: TGGTGGCTACGACGGGATT
B8: UGCAUGA (DNA:RNA)
RNA: B2 RNA with C25U, C26G, A27C, C30G
DNA 1: CAATCTGAATTCCGGTCTCCC
DNA 2: TGGTGGCTACGACGGGATT
B9: UGCGUCA (DNA:RNA)
RNA: B2 RNA with C25U, C26G, A27C, A28G
DNA 1: CAATCTGAATTCCGGTCTCCC
DNA 2: TGGTGGCTACGACGGGATT
B10: UGCGUGG (DNA:RNA)
RNA: B1 RNA with A25U, A26G, C28G, C29U, A30G
DNA 1: CAATCTGAATTCCGGTCTCCC
DNA 2: TGGTGGCTACGACGGGATT
B11: UCCUGCA (DNA:RNA)
RNA: B2 RNA with C25U, A27C, A28U, U29G
DNA 1: CAATCTGAATTCCGGTCTCCC
DNA 2: TGGTGGCTACGACGGGATT
B12: UGCAUCA (DNA:RNA)
RNA: B2 RNA with C25U, C26G, A27C
DNA 1: CAATCTGAATTCCGGTCTCCC
DNA 2: TGGTGGCTACGACGGGATT
B13: UGCAUGG (DNA:RNA)
RNA: B1 RNA with A25U, A26G, C28A, C29U, A30G
DNA 1: CAATCTGAATTCCGGTCTCCC
DNA 2: TGGTGGCTACGACGGGATT
B14: UGCCUGG (DNA:RNA)
RNA: B1 RNA with A25U, A26G, C29U, A30G
DNA 1: CAATCTGAATTCCGGTCTCCC
DNA 2: TGGTGGCTACGACGGGATT
B15: UGCAUAA (DNA:RNA)
RNA: B2 RNA with C25U, C26G, A27C, C30A
DNA 1: CAATCTGAATTCCGGTCTCCC
DNA 2: TGGTGGCTACGACGGGATT
B16: GCCAUCG (DNA:RNA)
RNA: B2 RNA with C25G, A27C, A31G
DNA 1: CAATCTGAATTCCGGTCTCCC
DNA 2: TGGTGGCTACGACGGGATT
B17: GUCAUAC (DNA:RNA)
RNA: B1 RNA with A25G, A26U, C28A, C29U, G31C
DNA 1: CAATCTGAATTCCGGTCTCCC
DNA 2: TGGTGGCTACGACGGGATT
B18: AUUUCGA (DNA:RNA)
RNA: B1 RNA with A26U, C27U, C28U, A30G, G31A
DNA 1: CAATCTGAATTCCGGTCTCCC
DNA 2: TGGTGGCTACGACGGGATT
B19: AAACAAG (DNA:RNA)
RNA: B1 RNA with C27A, C29A
DNA 1: CAATCTGAATTCCGGTCTCCC
DNA 2: TGGTGGCTACGACGGGATT
B20: UAAUACC (DNA:RNA)
RNA: B2 RNA with C25U, C26A, A28U, U29A, A31C
DNA 1: CAATCTGAATTCCGGTCTCCC
DNA 2: TGGTGGCTACGACGGGATT
B21: AGCUAUA (DNA:RNA)
RNA: B1 RNA with A26G, C28U, C29A, A30U, G31A
DNA 1: CAATCTGAATTCCGGTCTCCC
DNA 2: TGGTGGCTACGACGGGATT
B22: AGUGGCA (DNA:RNA)
RNA: B2 RNA with C25A, C26G, A27U, A28G, U29G
DNA 1: CAATCTGAATTCCGGTCTCCC
DNA 2: TGGTGGCTACGACGGGATT
B23: CAAAUUG (DNA:RNA)
RNA: B2 RNA with C26A, C30U, A31G
DNA 1: CAATCTGAATTCCGGTCTCCC
DNA 2: TGGTGGCTACGACGGGATT
B24: GGGGGUG (DNA:RNA)
RNA: B1 RNA with A25G, A26G, C27G, C28G, C29G, A30U
DNA 1: CAATCTGAATTCCGGTCTCCC
DNA 2: TGGTGGCTACGACGGGATT
B25: GGGUGUG (DNA:RNA)
RNA: B1 RNA with A25G, A26G, C27G, C28U, C29G, A30U
DNA 1: CAATCTGAATTCCGGTCTCCC
DNA 2: TGGTGGCTACGACGGGATT
B26: GGGGGUC (DNA:RNA)
RNA: GGGAGACCGGAAUUCAGAUUGUCCGGGGGUCUUAAAUCCCGUCGUAGCCACCA
DNA 1: CAATCTGAATTCCGGTCTCCC
DNA 2: TGGTGGCTACGACGGGATT
B27: GGGUGUC (DNA:RNA)
RNA: B26 RNA with G28U
DNA 1: CAATCTGAATTCCGGTCTCCC
DNA 2: TGGTGGCTACGACGGGATT
B28: CCGGGUG (DNA:RNA)
RNA: B26 RNA with G25C, G26C, C31G
DNA 1: CAATCTGAATTCCGGTCTCCC
DNA 2: TGGTGGCTACGACGGGATT
B29: GCGGGUG (DNA:RNA)
RNA: B26 RNA with G26C, C31G
DNA 1: CAATCTGAATTCCGGTCTCCC
DNA 2: TGGTGGCTACGACGGGATT
B30: GGUCUGG (DNA:RNA)
RNA: B1 RNA with A25G, A26G, C27U, C29U, A30G
DNA 1: CAATCTGAATTCCGGTCTCCC
DNA 2: TGGTGGCTACGACGGGATT
B31: ACUUCCA (DNA:RNA)
RNA: B2 RNA with C25A, A27U, A28U, U29C
DNA 1: CAATCTGAATTCCGGTCTCCC
DNA 2: TGGTGGCTACGACGGGATT

In this experiment the target is T1, RBFOX1 RRM RbFoxmut (Fox-RRM*) (Homo sapiens, UniProt Q9NWB1 109-208, R118D;E147R;N151S;E152T).
T1 sequence: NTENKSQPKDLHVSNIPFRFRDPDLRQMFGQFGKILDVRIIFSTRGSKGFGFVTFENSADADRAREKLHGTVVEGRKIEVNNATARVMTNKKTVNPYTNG
Briefly: EMSA; HiTS-Eq, 1 nM pool, 10 min; buffer printed only for the single-RNA assays: 10 mM Tris pH 7.5, 150 mM NaCl, 3.4 mM EDTA, 0.001% NP-40, 30 C. The note with it: tags: His6 N-terminal (pET28a); label: 5' 32P. Put shortly: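 These values rest on relative association constants, computed from read-count changes of each RNA species versus the control reaction and normalised to the cognate motif. Reads came from free RNA recovered by 8% native PAGE after purified RbFox RRM (wild type or mutant) at increasing concentrations was equilibrated for 10 min in 50 µL with 1 nM of a 5′-radiolabelled pool with 7 randomized nucleotides and DNA-annealed flanks.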
As to B1, the binding signal was 0.0936 KA relative to UGCAUGU. For the molecule B2, the binding signal is 0.0737 KA relative to UGCAUGU. Regarding B3, the binding signal was 0.101 KA relative to UGCAUGU. For B4, the binding signal was 0.133 KA relative to UGCAUGU. B5: the binding signal was 0.119 KA relative to UGCAUGU. The value for B6 was 0.137 KA relative to UGCAUGU. The same measure for B7: 0.163 KA relative to UGCAUGU; for B8: 0.692 KA relative to UGCAUGU.

Take B9: the binding signal was 0.155 KA relative to UGCAUGU.

In the case of B10, the binding signal was 0.138 KA relative to UGCAUGU.

For B11, the binding signal is 0.24 KA relative to UGCAUGU.

With B12, the binding signal was 0.565 KA relative to UGCAUGU. The same measure for B13: 0.935 KA relative to UGCAUGU. For the molecule B14, the binding signal is 0.233 KA relative to UGCAUGU. For the molecule B15, the binding signal is 0.146 KA relative to UGCAUGU. The same measure for B16: 0.0927 KA relative to UGCAUGU; for B17: 0.1 KA relative to UGCAUGU. The same measure for B18: 0.114 KA relative to UGCAUGU. The same measure for B19: 0.0927 KA relative to UGCAUGU. Take B20: the binding signal was 0.0785 KA relative to UGCAUGU. For B21, the binding signal was 0.14 KA relative to UGCAUGU. The value for B22 was 0.144 KA relative to UGCAUGU; that for B23 was 0.117 KA relative to UGCAUGU; that for B24 was 0.289 KA relative to UGCAUGU. B25: the binding signal was 0.441 KA relative to UGCAUGU.

On to B26, for which the binding signal was 0.201 KA relative to UGCAUGU. The value for B27 was 0.368 KA relative to UGCAUGU; that for B28 was 0.163 KA relative to UGCAUGU; that for B29 was 0.194 KA relative to UGCAUGU.

Take B30: the binding signal is 0.153 KA relative to UGCAUGU. The value for B31 was 0.0542 KA relative to UGCAUGU.
